Reference: PubChem BioAssay AID743126 (The Scripps Research Institute Molecular Screening Center, 2013)
Among all 370,000 compounds or so, about 2,100 (0.57%) were called active.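 The calls were made as follows: active = inhibition above mean plus 3 SD of compounds lying within the high and low control bounds (cut at about 19% in these data); inactive = the rest.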 Many of the other results were omitted from the sample, so actives are more common in it than they were.

These compounds were tested against Group 3 secretory phospholipase A2 (Homo sapiens) (UniProt Q9NZ20) (assay: HGIII-sPLA2 enzyme inhibition – biochemical, QFRET, BODIPY PC-A2 liposome substrate, primary screen (AID 743126;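 also: 0% = median of test compound wells and 100% = no enzyme DMSO wells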)). Conditions: QFRET BODIPY PC-A2 liposome hydrolysis, fluorescence; at 12.2 µM; active compounds read high.
Group 3 secretory phospholipase A2 (Homo sapiens), sequence (Q9NZ20 whole entry, looked up): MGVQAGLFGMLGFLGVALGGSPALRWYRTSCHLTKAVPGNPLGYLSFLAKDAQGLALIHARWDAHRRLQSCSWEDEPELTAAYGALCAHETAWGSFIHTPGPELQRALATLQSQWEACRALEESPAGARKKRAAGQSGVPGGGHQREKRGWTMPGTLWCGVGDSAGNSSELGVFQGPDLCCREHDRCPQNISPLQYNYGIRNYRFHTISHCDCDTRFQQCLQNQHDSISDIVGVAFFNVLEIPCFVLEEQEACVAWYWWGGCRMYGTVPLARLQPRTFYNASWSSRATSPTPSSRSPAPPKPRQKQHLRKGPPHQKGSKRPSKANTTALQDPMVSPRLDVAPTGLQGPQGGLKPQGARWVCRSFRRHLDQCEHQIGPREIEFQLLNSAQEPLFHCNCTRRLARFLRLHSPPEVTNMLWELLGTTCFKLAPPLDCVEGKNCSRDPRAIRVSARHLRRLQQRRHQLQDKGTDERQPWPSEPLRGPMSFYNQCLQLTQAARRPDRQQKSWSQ

Row | Structure (SMILES) | inhibition
1 | O=C(NC(=S)Nc1ncccn1)c1ccccc1Br | 20.2% (active)
2 | Cc1ccc(S(=O)(=O)NCc2nc3ccccc3c(=O)n2N)cc1 | 2.93% (inactive)
3 | CC(C)OC(=O)CC(=O)CC(O)c1cccc([N+](=O)[O-])c1 (stereo not given) | -28% (inactive)
4 | COc1ccc(NC(=O)C2C3C=CC(C3)C2C(=O)NCc2ccccn2)c(OC)c1 (stereo not given) | 20.6% (active)
5 | CC(C)CC(=O)NC(=S)Nc1ccc(F)cc1F | 6.75% (inactive)
6 | C[C@H](C(=O)N(C)c1ccccc1)[C@@H](O)c1ccc(Cl)cc1 | -2.63% (inactive)
7 | CCOC(=O)C1CCN(C(=O)C(C)(C)NC(=O)Nc2ccccc2Cl)CC1 | 0.81% (inactive)
8 | COc1cccc(NC(C)=[N+](C)CCNS(=O)(=O)c2ccc(Cl)cc2)c1 | 22.1% (active)
9 | C/C(=N\NC(=O)CSc1nc2ccccc2c(=O)n1-c1ccccc1C)c1cccs1 | 25.2% (active)
10 | C=C(C)C1CC23C(=O)C4(C(=O)c5ccccc5)C[C@@]5(C)CCC(CC2C1(C)C)(C4=O)C35OC (stereo not given in full) | 4.03% (inactive)
11 | CC(C)(C)c1cc2cccnc2n1Cc1ccccc1 | 8.03% (inactive)
12 | O=C(CSc1nc2ccccc2n1Cc1ccccc1Cl)N/N=C\c1c[nH]c2ccccc12 | -20.9% (inactive)
13 | C/C(=N\NC(=O)COc1c(C)cccc1C)c1cccs1 | 2.47% (inactive)
14 | COC(=O)[C@@]12CCCCC3=C1N(CCC3)C(=O)[C@H]2CC(=O)NCc1cccc2ccccc12 | -12% (inactive)
15 | S=C(NNC(=S)NC1CC2CCC1C2)NC1CC2C=CC1C2 (stereo not given) | 19.5% (active)
16 | COc1ccc(C2CC(c3ccc(Cl)cc3Cl)Nc3nc(N)nn32)cc1OC (stereo not given) | 0.41% (inactive)
17 | C=CCN1[C@@H](Cc2ccccc2)COc2cccc(N3CCSCC3)c2S1(=O)=O | -0.87% (inactive)
18 | CC1CCN(C(=S)NC(=O)c2ccccc2Br)CC1 | 16.3% (inactive)
19 | COc1ccc(Cn2cc(CN3[C@@H](CC(C)C)COc4cc(Br)ccc4S3(=O)=O)nn2)cc1 | 6.77% (inactive)
20 | C=CCN(C)CC#Cc1ccccc1 | 6.96% (inactive)
21 | O=C(CCl)NC1CCCCN(Cc2cccc(C(F)(F)F)c2)C1=O (stereo not given) | 7.99% (inactive)
22 | Oc1ccc2ccccc2c1N=Nc1nccs1 | 19.4% (active)
23 | CSC1=NN(c2ccccc2)CN(c2ccccc2)N1C | 21.7% (active)

Row | Structure (SMILES) | inhibition
24 | Brc1ccc(C2CC(c3ccccc3)=Nc3ccccc3N2)cc1 (stereo not given) | -5.39% (inactive)
25 | O=C(NN1C(=O)C2CCCCC2C1=O)c1ccco1 (stereo not given) | -6.36% (inactive)
26 | CCc1cccc(CC)c1NC(=S)NCc1ccc2[nH]c(C)cc2c1 | 20.3% (active)
27 | COc1ccc(C(=O)NC(=S)NNC(=O)c2c(-c3ccccc3)noc2C)cc1 | 19.5% (active)
28 | CCOC(=O)NC(=O)/C(C#N)=C\c1ccccc1 | 22.2% (active)
29 | CCCCN1CCN(C(=O)c2ccc3c(c2)NC(=O)C(C)(C)O3)CC1 | 5.11% (inactive)
30 | Cc1cccc(-n2cnc(C(=O)Nc3cccnc3)c2)n1 | 8.64% (inactive)
31 | COc1ccnc(C(=O)N2CCC(Oc3cccnc3)CC2)c1 | 3.64% (inactive)
32 | CC(C)(C)NC(=O)Cn1c(SCC(=O)Nc2nccs2)nc2ccccc21 | 3.98% (inactive)
33 | CCOC(=O)[C@]12CCCC=C1N(Cc1ccc(OC)cc1)C(=O)[C@@H]2CC(=O)N1CCOCC1 | 3.77% (inactive)
34 | COc1ccc2c(c1)CN1CN(CCc3ccccc3)S(=O)(=O)CC21 (stereo not given) | 1.49% (inactive)
35 | O=C(OC12CC3CC(CC(C3)C1)C2)c1ccc(NCc2cc(O)ccc2O)cc1 | 42.5% (active)
36 | COc1ccc(C(=O)NCCSc2ccccc2C)cc1 | -6.45% (inactive)
37 | C=CCN1C(=O)[C@@H](CC(=O)N2CCN(C(=O)OCC)CC2)[C@]2(C(=O)OCC)CCCCC/C=C/12 | 3.8% (inactive)
38 | CCS(=O)(=O)N1Cc2ccccc2CC1C(=O)Nc1ccc(OC)cc1OC (stereo not given) | -0.28% (inactive)
39 | Cn1cc(Cl)c(C(=O)NNC(=S)Nc2cccc(Cl)c2)n1 | 42.2% (active)
40 | O=C(CCS(=O)(=O)c1ccccc1)Nc1ccc(Cl)c(Cl)c1 | -9.24% (inactive)
41 | Cc1ccc2[nH]c(C(=O)O)c(NC(=O)c3ccccc3[N+](=O)[O-])c2c1 | -10.3% (inactive)
42 | O=C(CSc1nc2ccccc2s1)N=Nc1c(O)[nH]c2ccccc12 | -40.6% (inactive)
43 | O=C(CSc1nc2ccccc2s1)NN=Cc1ccc(O)cc1O | -23% (inactive)
44 | CCNC(=S)Nc1ccc(OC(F)(F)F)cc1 | 20.4% (active)
45 | COC(=O)C1CN(Cc2ccc(F)cc2)CCS(=O)(=O)N1Cc1ccc(Cl)cc1 (stereo not given) | 0.13% (inactive)
46 | Clc1ccc(-n2c(COc3ccccc3)nnc2SCc2nc3ccccc3[nH]2)cc1 | -11.3% (inactive)

Row | Structure (SMILES) | inhibition
47 | O=C(CCCCCN1C(=O)C2C3C=CC(C3)C2C1=O)Nc1ccccc1 (stereo not given) | -2.11% (inactive)
48 | C[C@@H]1COc2cccc(N3CCCC3)c2S(=O)(=O)N1C | 2.99% (inactive)
49 | COCCCNC(=O)CNC(=S)N(Cc1cc(OC)c(OC)c(OC)c1)C1CCCC1 | 26.1% (active)
50 | CCOc1ccc(/C=N/NC(N)=S)cc1 | 19.5% (active)
51 | CCOc1ccc(-c2n[nH]c(=S)n2/N=C/c2cc3c(cc2[N+](=O)[O-])OCO3)cc1 | 1.67% (inactive)
52 | COC(=O)C1CN(Cc2cn(Cc3ccc(F)cc3)nn2)CCS(=O)(=O)N1Cc1ccc(Cl)cc1 (stereo not given) | -11.8% (inactive)
53 | CN(C(N)=NC(=O)/C=C/c1ccccc1)C(C#Cc1ccccc1)Cc1ccccc1 (stereo not given) | 2.67% (inactive)
54 | O=C(NCCCNC(=O)NC1CCCCC1)NC1CCCCC1 | 6.47% (inactive)
55 | CC1CC(C)(C)NC(=S)N1CCC(=O)N1CCN(Cc2ccccc2)CC1 (stereo not given) | 8.05% (inactive)
56 | COCCN(C(=O)c1ccco1)c1nnc(-c2ccc(OC)cc2)s1 | -1.24% (inactive)
57 | CCOC(=O)[C@]12CCCC=C1N(Cc1ccc(OC)cc1)C(=O)[C@@H]2CC(=O)NCc1cccs1 | -4.75% (inactive)
58 | Cc1cccc(C(=O)NC(=S)N(C)C2CCCCC2)c1 | 7.08% (inactive)
59 | CC(C)(C)NC(=O)C(c1cccnc1)N(C(=O)c1cnco1)c1ccc(C(C)(C)C)cc1 (stereo not given) | -5.08% (inactive)
60 | COc1ccc(C(=O)NNC(=S)NC(=O)c2ccccc2)cc1 | 31.9% (active)
61 | CSC1=NCCN1C(=O)Cc1cccc2ccccc12 | 7.18% (inactive)
62 | Cc1ccc(C2CC(c3cccc(C)c3)n3nc(N)nc3N2)cc1 (stereo not given) | 25.2% (active)
63 | COC1=C[C@H](C(=O)NCCNC(C)=O)[C@H](C)[C@@H](c2ccccc2)CC1=O | -0.85% (inactive)
64 | CC(=O)OC12CCCN(C1)/C(=C/c1ccncc1)C2 (stereo not given) | 8.67% (inactive)
65 | CC(NC(=O)COC(=O)C1CCN(S(=O)(=O)c2ccccc2C(F)(F)F)CC1)c1ccccc1 (stereo not given) | -13.3% (inactive)
66 | C=CCN(Cc1ccc2c(c1)OCO2)C(C#CC1CC1)C(C)(C)C (stereo not given) | 7.02% (inactive)
67 | CSc1ccc(NC(=O)N2CC(C)OC(C)C2)cc1 (stereo not given) | 10.2% (inactive)
68 | Cc1cc(C)n(-c2nc(C(F)(F)F)nc3ccccc23)n1 | 1.7% (inactive)
69 | O=C(NCC(=O)N1CCN(c2ncc(C(F)(F)F)cc2Cl)CC1)c1ccc(Br)o1 | -1.88% (inactive)

Row | Structure (SMILES) | inhibition
70 | COc1cc(OC)cc(-c2nc3nc(C)c(CCC(=O)NCc4ccco4)c(C)n3n2)c1 | 9.12% (inactive)
71 | O=C(NN=Cc1ccco1)C(=O)Nc1ccc(Cl)c([N+](=O)[O-])c1 | 3.31% (inactive)
72 | N#CC1(Nc2ccc(-c3ccc(Cl)cc3)cc2)CCCC1 | 23.6% (active)
73 | COc1ccc(OCC(=O)NCCc2ccc(S(N)(=O)=O)cc2)cc1 | 0.5% (inactive)
74 | O=C1CCC2(CCC(c3ccc(Cl)cc3)CC2)N1CCO (stereo not given) | 7.89% (inactive)
75 | FC(F)(F)c1cccc(Cn2ccc3ccc(-c4ccc5ccn(Cc6ccccc6)c5c4)cc32)c1 | -7.36% (inactive)
76 | Cc1cc(=O)n(C)c(=O)n1CCCNc1ccccc1 | -0.01% (inactive)
77 | O=C(O)/C=C/C(=O)NNc1ccc([N+](=O)[O-])cc1 | -1.39% (inactive)
78 | N#Cc1ccccc1OC[C@@H](O)CN1CCC(C(O)(c2ccccc2)c2ccccc2)CC1 | -25.3% (inactive)
79 | C=CCn1c(C23CC4CC(CC(C4)C2)C3)n[nH]c1=S | 23.5% (active)
80 | COP(=O)(O)CNC(=O)OCc1ccccc1 | 2.13% (inactive)
81 | COc1ccc(N2CCN(CCNS(=O)(=O)c3ccc(C(C)(C)C)cc3)CC2)cc1 | -8.25% (inactive)
82 | COc1cccc(Cn2cc(COC(=O)Nc3ccc(F)cc3)nn2)c1 | -7.76% (inactive)
83 | Cc1ccc(-n2c(SCC(=O)Nc3ccc(S(=O)(=O)Nc4nccs4)cc3)nnc2-c2ccccn2)cc1 | -36.9% (inactive)
84 | COC(=O)[C@@]12CCCCC=C1N(CCc1ccc(Cl)cc1)C(=O)[C@H]2CC(=O)NCc1ccc(OC)c(OC)c1 | -15% (inactive)
85 | CCOc1ccc(-n2c(SCC(=O)Nc3cc(C)c(NC(=O)c4ccccc4)cc3OC)nnc2-c2cccs2)cc1 | -11.7% (inactive)
86 | C=CS(=O)(=O)N(Cc1nnn(Cc2ccccc2)c1Br)[C@H](C(=O)OC)C(C)C | 4.97% (inactive)
87 | CC(=O)N1CCN(c2ccccc2NC(=S)NC(=O)c2cc3ccccc3o2)CC1 | 3.86% (inactive)
88 | O=C(NNc1cc(Cl)cc(Cl)c1)c1c(F)cccc1Cl | 3.94% (inactive)
89 | C=CCN1[C@H](CC(C)C)COc2cccc(N3CCCC3)c2S1(=O)=O | 10% (inactive)
90 | Cc1ccc(CC2(C)C(=O)Nc3ccc(OC(F)(F)F)cc32)cc1 (stereo not given) | -5.51% (inactive)
